Results on 25 compounds are retold here after PubChem BioAssay (NCATS).

Assay [1] in a line: A High-Content qHTS Against Drug Library for the Identification of Small Molecules that Inhibit DYT1 Early Onset Primary Dystonia-Associated Cell Pathology (AID 1645839; calls by dose curve). The note with it: HEK293 Flp-In EGFP-delE TorsinA, punctate imaging, 48 h; series mostly up to 46.1 µM. Put shortly:
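High-content imaging quantified EGFP-TorsinA mislocalization in HEK293-derived cells inducibly expressing DYT1 mutant torsinA, after 48 h exposure to compound given together with tetracycline induction. Cell count served as a toxicity channel alongside %pathology.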
A general note: In qHTS, concentration-response curves come from the screen itself.

Assay [2] concerns the target Cytochrome P450 2D6 (Homo sapiens) (UniProt P10635). The assay is described as follows: Cytochrome P450 family 2 subfamily D member 6 (CYP2D6) small molecule antagonists: luciferase biochemical (cell-free) qHTS assay (AID 1645840; active means well fitted curve in the direction sought with a large enough effect in the repeat runs; an effect the other way counts as inactive or inconclusive; further: nearly all actives have a fitted effect of over 55% in size; further: potency means the concentration at half of the fitted maximal effect; on activity change, negative = inhibition: on the % scale 0 is the no-effect control and ±100 the full control effect). The note with it: P450-Glo CYP2D6 enzyme, luciferin luminescence, 1 h; series mostly up to 57.4 µM. Put shortly:
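P450-Glo CYP2D6 system: proluciferin substrate converted by enzyme to luciferin, read by luminescence proportional to activity. Enzyme-substrate mix with compound 10 min at room temperature, then NADPH regeneration 1 h before detection reagent.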

The target in assay [3] is Cytochrome P450 2C9 (Homo sapiens) (UniProt P11712). Briefly: Cytochrome P450 family 2 subfamily C member 9 (CYP2C9) small molecule antagonists: luciferase biochemical (cell-free) qHTS assay (AID 1645842; active means well fitted curve in the direction sought with a large enough effect in the repeat runs; an effect the other way counts as inactive or inconclusive; further: nearly all actives have a fitted effect of over 55% in size; further: potency means the concentration at half of the fitted maximal effect; on activity change, negative = inhibition: on the % scale 0 is the no-effect control and ±100 the full control effect). The note with it: P450-Glo CYP2C9 enzyme assay, luciferin luminescence; series mostly up to 57.4 µM. A digest of the protocol: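 P450-Glo CYP2C9 system: proluciferin substrate with enzyme in mix containing 0.4% BSA, 10 min at room temperature, then NADPH regeneration solution added and incubated 1 h at 37C. Detection reagent stopped reaction; luminescence read after 20 min as RLU.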

Assay [4] is described as follows: Primary qHTS to identify inhibitors of SARS-CoV-2 cell entry (AID 1645846; calls by dose curve; further: nearly all actives have a fitted effect of over 45% in size). The note with it: SARS-CoV-2 pseudovirus cell entry assay, luminescence; activity change, negative = inhibition: at 57.1 µM (top of the series) unless noted; series mostly up to 57.1 µM. A digest of the protocol:
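Inhibition of spike-mediated entry was scored in human ACE2-transfected Expi293F cells. Particles were MLV-pseudotyped with Wuhan-Hu-1 S carrying a 19-aa C-terminal deletion; signal was luciferase after two days, scaled between spike PP and fusion-protein-free PP.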

Assay [5] can be described thus: Primary qHTS for inhibitors of nuclear receptor binding SET domain protein 2 (NSD2) in an isogenic RCH-ACV NSD2 p.E1099K mutant (9B) (AID 1645876). Further: nearly all actives have a fitted effect of over 70% in size. Further: potency means the concentration at half of the fitted maximal effect. The note with it: RCH-ACV NSD2 E1099K (9B) viability, CellTiter-Glo, 72 h; series mostly up to 44.9 µM.
A short description of assay [6]: Primary qHTS for inhibitors of nuclear receptor binding SET domain protein 2 (NSD2) in an RCH-ACV wild type WT cells (2C) (AID 1645877). Further: nearly all actives have a fitted effect of over 70% in size. Further: potency means the concentration at half of the fitted maximal effect. The note with it: RCH-ACV (leukaemia line) NSD2 WT (2C) viability, CellTiter-Glo, 72 h; series mostly up to 44.9 µM.
The target in assay [7] is N-terminal Xaa-Pro-Lys N-methyltransferase 1 (Homo sapiens) (UniProt Q9BV86). The assay is described as follows: Confirmatory qHTS for Inhibitors of N-terminal methyltransferase 1 (NTMT1): MTaseGlo Assay (AID 1645874).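 Further: luminescence from SAH made as NTMT1 methylates SPKRIA peptide using SAM; 0% = DMSO control and -100% = no-enzyme control; nearly all actives have a fitted effect of over 65% in size.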 The note with it: NTMT1 enzyme, MTase-Glo SAH luminescence; series mostly up to 204 µM. Put shortly:
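SPKRIA peptide at 1 uM was methylated by 125 nM NTMT1 using 100 uM SAM over 30 min at room temperature, following a 15 min compound preincubation. Product SAH was detected luminescently.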

A short description of assay [8]: Cytotoxicity counterscreen for inhibitors of SARS-CoV-2 cell entry (AID 1645845; calls by dose curve; further: nearly all actives have a fitted effect of over 50% in size). The note with it: cell viability (SARS-CoV-2 entry assay cells); series mostly up to 57.1 µM. A digest of the protocol:
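ATP-content luminescence (ATPLite 1step, 15 min RT) read after 48 h compound exposure of Expi293F cells stably expressing human ACE2; normalized to cells-only wells and media-only wells.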
For orientation: The purpose of a counterscreen is to sort out artefacts and off-target activity.

Each structure is given as a SMILES string. Records with an inconclusive call do not appear. Calls of active or inactive are those of the source. Unless noted, the call rests on the fitted dose curve; in most records, active means well fitted curve in the direction sought with a large enough effect; inconclusive means small, poorly fitted or top-dose-only effect, or another doubt; inactive means no such curve, though single readings can be large; an effect the other way counts as inactive or inconclusive.

Sequence of Cytochrome P450 2C9 (Homo sapiens) (P11712 whole entry, looked up): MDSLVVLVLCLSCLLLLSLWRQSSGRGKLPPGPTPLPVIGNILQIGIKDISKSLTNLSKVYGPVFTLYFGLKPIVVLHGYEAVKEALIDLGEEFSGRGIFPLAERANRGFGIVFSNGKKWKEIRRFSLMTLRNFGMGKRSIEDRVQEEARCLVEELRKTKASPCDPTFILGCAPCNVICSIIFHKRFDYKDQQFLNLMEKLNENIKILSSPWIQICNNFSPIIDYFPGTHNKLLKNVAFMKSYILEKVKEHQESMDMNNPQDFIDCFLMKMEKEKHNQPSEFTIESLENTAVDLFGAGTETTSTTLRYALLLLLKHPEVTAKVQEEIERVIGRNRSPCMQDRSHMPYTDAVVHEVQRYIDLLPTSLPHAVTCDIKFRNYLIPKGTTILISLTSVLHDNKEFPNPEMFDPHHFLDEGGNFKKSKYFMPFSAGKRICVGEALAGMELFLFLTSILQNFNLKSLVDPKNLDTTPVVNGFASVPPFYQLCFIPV
Sequence of Cytochrome P450 2D6 (Homo sapiens) (P10635 whole entry, looked up): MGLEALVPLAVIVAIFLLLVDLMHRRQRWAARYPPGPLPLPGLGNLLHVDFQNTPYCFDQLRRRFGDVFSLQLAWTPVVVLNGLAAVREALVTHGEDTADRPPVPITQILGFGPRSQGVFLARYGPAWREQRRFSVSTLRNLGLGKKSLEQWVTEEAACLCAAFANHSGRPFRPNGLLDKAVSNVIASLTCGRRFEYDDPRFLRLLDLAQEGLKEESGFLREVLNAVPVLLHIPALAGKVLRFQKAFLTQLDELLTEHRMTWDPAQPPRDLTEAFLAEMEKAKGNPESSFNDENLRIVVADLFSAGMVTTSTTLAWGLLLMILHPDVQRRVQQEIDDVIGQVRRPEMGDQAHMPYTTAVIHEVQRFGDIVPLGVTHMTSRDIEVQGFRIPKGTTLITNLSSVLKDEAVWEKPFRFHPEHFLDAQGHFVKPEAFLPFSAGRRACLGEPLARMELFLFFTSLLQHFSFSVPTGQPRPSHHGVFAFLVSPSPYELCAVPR
Sequence of N-terminal Xaa-Pro-Lys N-methyltransferase 1 (Homo sapiens) (Q9BV86 whole entry, looked up): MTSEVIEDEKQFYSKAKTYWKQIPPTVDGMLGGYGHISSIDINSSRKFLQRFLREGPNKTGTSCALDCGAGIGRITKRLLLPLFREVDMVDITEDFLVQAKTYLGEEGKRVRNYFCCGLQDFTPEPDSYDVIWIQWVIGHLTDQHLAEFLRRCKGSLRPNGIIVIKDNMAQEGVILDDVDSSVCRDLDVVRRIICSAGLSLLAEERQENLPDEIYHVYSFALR

As for `CN1C(=O)NC(=O)C(C)(C2=CCCCC2)C1=O` (stereo not given), the call in assay [1] was inactive. The Potency result in assay [2], in assay [3], in assay [5] and in assay [6] was “inactive” each time. Further, the activity change, negative = inhibition in assay [4] was 3.11%.

In the case of `C[C@]12CCC(=O)C=C1CC[C@@H]1[C@@H]2CC[C@@]2(C)[C@H]1CC[C@]2(C)O`, the call in assay [1] and in assay [7] was inactive. Further, the Potency entry in assay [2] and in assay [3] was “inactive” each time. Besides, the Potency in assay [5] was 23.7 µM (active).

Regarding `CNCC(=O)c1ccc(O)c(O)c1`, the compound was classed as inactive in assay [1]. The Potency entry in assay [2], in assay [3] and in assay [5] was “inactive” throughout.

Consider `CCN[C@@H](C)Cc1ccccc1`, for which the result in assay [1] was inactive. Further, the Potency in assay [2] was 6.28 µM (active). Also, the Potency entry in assay [3], in assay [5] and in assay [6] was “inactive” in each case.

Turning to `CC(=O)C1CCOC1=O` (stereo not given), the result in assay [1] was inactive. Further, the Potency entry in assay [2], in assay [3], in assay [5] and in assay [6] was “inactive” throughout.

In the case of `C#CC(O)(C=CCl)CC` (stereo not given), the compound was classed as inactive in assay [1]. Also, the Potency entry in assay [2], in assay [3], in assay [5] and in assay [6] was “inactive” throughout. Moreover, the activity change, negative = inhibition in assay [4] is -20.1%.

As to `COP(=S)(OC)Oc1ccc(SC)c(C)c1`, in assay [1], the outcome was inactive. Moreover, the Potency result in assay [2], in assay [8], in assay [5] and in assay [6] was “inactive” each time. The Potency in assay [3] is 3.89 µM (active).

Turning to `c1ccc(CN2CCNCC2)cc1`, the compound was classed as inactive in assay [1]. Besides, the Potency in assay [2] is 30.6 µM (active). For the same compound, the Potency result in assay [3], in assay [5] and in assay [6] was “inactive” each time.

`ClCCN1CCCC1`: in assay [1], the compound was called inactive. For the same compound, the Potency result in assay [2], in assay [3], in assay [5] and in assay [6] was “inactive” throughout.

As for `CCC1(c2ccccc2)C(=O)N(COC)C(=O)N(COC)C1=O`, the call in assay [1] was inactive. The Potency result in assay [2], in assay [3], in assay [5] and in assay [6] was “inactive” in each case.

In the case of `C[N+]1(CCF)[C@@H]2CC[C@H]1CC(OC(=O)C(O)(c1ccccc1)c1ccccc1)C2` (stereo not given in full), the outcome in assay [1] was inactive. In addition, the Potency in assay [2] is 15.5 µM (active). Also, the Potency result in assay [3], in assay [8], in assay [5] and in assay [6] was “inactive” throughout.

Turning to `CCN[C@H](C)Cc1cccc(C(F)(F)F)c1`, in assay [1], the result was inactive. In addition, the Potency in assay [2] is 3.16 µM (active). Further, the Potency result in assay [3] and in assay [5] was “inactive” throughout.

Turning to `CCN(CCO)CCn1c(Cc2ccccc2)nc2c1c(=O)n(C)c(=O)n2C`, in assay [1], the compound was called inactive. Further, the Potency result in assay [2], in assay [3], in assay [5] and in assay [6] was “inactive” each time.

Consider `CCC1(CC)C(=O)C=CNC1=O`, for which the call in assay [1] was inactive. The Potency result in assay [2], in assay [5] and in assay [6] was “inactive” in each case.

On to `CCCCCCCCCC(=O)O[C@H]1CC[C@H]2[C@@H]3CCC4=CC(=O)CC[C@@H]4[C@H]3CC[C@]12C`, for which, in assay [1], the call was inactive. In assay [3], the Potency is 12.3 µM (active). In addition, the Potency result in assay [5] and in assay [6] was “inactive” each time.

With `Nc1ccccc1`, the outcome in assay [1] was inactive. In addition, the Potency result in assay [3], in assay [8], in assay [5] and in assay [6] was “inactive” in each case.

With `C[C@@H](N)[C@@H](O)c1ccccc1`, the compound was classed as inactive in assay [1]. In addition, the Potency entry in assay [3], in assay [8], in assay [4], in assay [5] and in assay [6] was “inactive” in each case.

Take `CN1CC[C@]23c4c5ccc(O)c4O[C@H]2[C@@H](O)CC[C@H]3[C@H]1C5`: the compound was called inactive in assay [1]. Besides, the Potency entry in assay [3], in assay [5] and in assay [6] was “inactive” in each case.

On to `CC(C)(C)NCC(O)c1cc(Cl)c(N)c(C(F)(F)F)c1` (stereo not given), for which the Potency in assay [2] is 15.5 µM (active). Further, the Potency entry in assay [3], in assay [8], in assay [5] and in assay [6] was “inactive” each time.

Take `NC(=O)CS(=O)C(c1ccccc1)c1ccccc1` (stereo not given): the result in assay [1] was inactive. The Potency result in assay [3], in assay [5] and in assay [6] was “inactive” in each case.

For `Clc1cccc(SC2CCNCC2)n1`, in assay [1], the outcome was inactive. The Potency result in assay [5] and in assay [6] was “inactive” each time.

For `CCC(CC)(CNC(=O)CCCO)c1cccc(OC)c1`, in assay [1], the result was inactive. The Potency entry in assay [3], in assay [8], in assay [5] and in assay [6] was “inactive” in each case. Further, in assay [4], the activity change, negative = inhibition is -32.3%.

As to `C[C@]12CC[C@H]3[C@@H](CCC4=CC(=O)CC[C@@H]43)[C@@H]1CC[C@@H]2OC(=O)CCc1ccco1`, in assay [1], the compound was called inactive. For the same compound, the Potency was 15.5 µM (active) in assay [3] and 23.7 µM (active) in assay [5]. In addition, the Potency entry in assay [8] and in assay [4] was “inactive” each time.

As to `COc1cccc(C(=O)CCN[C@@H](C)[C@H](O)c2ccccc2)c1`, the Potency in assay [2] is 1.55 µM (active); in assay [3], 30.9 µM (active); in assay [5], 16.8 µM (active); in assay [6], 9.44 µM (active). For the same compound, in assay [8], the Potency entry was “inactive”.

For the compound `CC(C(=O)c1ccccc1)N(C)C` (stereo not given), the compound was called inactive in assay [1]. In addition, the Potency entry in assay [3] was “inactive”.
